Screen size: about 2,100 compounds; about 770 (37%) were called active. This is one part of the list. Unmarked numbers belong to inactive results.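 How the source made its calls: active means by-eye trace score of 1 for enhancers or -1 for inhibitors, so actives lie on both sides (some results past the limit were not filed as active); inactive means score 0, or 3 fluorescent, or 4 baseline rise.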
What follows are compounds tested against G protein-activated inward rectifier potassium channel 2 (Homo sapiens) + G protein-activated inward rectifier potassium channel 1 (Homo sapiens) (UniProt P48051+P48549) (assay: GIRK1/2 thallium flux modulators, retest, confirmation, cell-based, HEK293 rmGlu8/hGIRK1/2, FluoZin-2 (AID 623911)). Settings: HEK293 rmGlu8/hGIRK1/2, thallium flux FluoZin-2; actives lie on both sides; glutamate co-added at its EC20 level.
Sequence of G protein-activated inward rectifier potassium channel 2 (Homo sapiens) + G protein-activated inward rectifier potassium channel 1 (Homo sapiens) (P48051 whole entry, looked up): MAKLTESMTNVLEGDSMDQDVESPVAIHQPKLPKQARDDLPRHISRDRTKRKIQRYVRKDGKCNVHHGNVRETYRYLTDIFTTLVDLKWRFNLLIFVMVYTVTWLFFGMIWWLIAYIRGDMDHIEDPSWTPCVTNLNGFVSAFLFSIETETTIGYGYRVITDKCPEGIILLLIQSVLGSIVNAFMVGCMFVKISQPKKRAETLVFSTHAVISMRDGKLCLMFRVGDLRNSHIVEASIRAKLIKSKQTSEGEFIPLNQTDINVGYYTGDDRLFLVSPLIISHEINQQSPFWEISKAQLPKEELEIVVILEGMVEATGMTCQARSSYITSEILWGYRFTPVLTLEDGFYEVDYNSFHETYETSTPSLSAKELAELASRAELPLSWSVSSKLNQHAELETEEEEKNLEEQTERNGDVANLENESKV
Sequence of G protein-activated inward rectifier potassium channel 2 (Homo sapiens) + G protein-activated inward rectifier potassium channel 1 (Homo sapiens) (P48549 whole entry, looked up): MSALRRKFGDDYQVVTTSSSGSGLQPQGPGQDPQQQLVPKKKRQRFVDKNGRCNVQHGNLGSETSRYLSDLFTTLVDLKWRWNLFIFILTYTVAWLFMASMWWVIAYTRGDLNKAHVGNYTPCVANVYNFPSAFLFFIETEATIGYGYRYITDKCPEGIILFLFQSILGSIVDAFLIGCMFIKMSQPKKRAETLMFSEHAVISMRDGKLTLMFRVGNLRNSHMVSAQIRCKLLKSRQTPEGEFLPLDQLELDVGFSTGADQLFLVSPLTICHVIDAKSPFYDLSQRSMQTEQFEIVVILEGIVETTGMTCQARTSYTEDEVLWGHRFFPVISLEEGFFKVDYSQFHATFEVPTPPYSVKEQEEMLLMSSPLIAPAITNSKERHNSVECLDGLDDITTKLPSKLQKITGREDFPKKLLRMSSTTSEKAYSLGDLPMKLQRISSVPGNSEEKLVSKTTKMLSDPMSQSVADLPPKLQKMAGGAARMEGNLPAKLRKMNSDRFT
Compound CC1(C)Cc2ccccc2C(/C(=N\Nc2cccc(Cl)c2)C(N)=O)=N1 has a manual score of 0. Compound CCC(=O)Oc1ccc(C/C(=N\O)c2ccc(O)cc2O)o1 has a manual score of 0. In the case of CC(C)(C)c1csc(NC(=O)c2ccc3nccnc3c2)n1, the manual score was 0. CSC1=N/C(=C\c2ccc(Br)o2)C(=O)S1 was tested, and the manual score was 0. COc1ccccc1N1CCN(C(=O)CCn2c(=O)[nH]c3ccsc3c2=O)CC1 showed a manual score of 0. Cc1ccc(OCC(=O)N/N=C/c2cccn2C)cc1 showed a manual score of 0. O=c1[nH]c2ccccc2n1CCC1CCCCC1 gave a manual score of 0. With CCC1CCCCN1CCCn1c(=S)[nH]c2ccccc2c1=O (centres undefined) the manual score was 0. Cc1ccc2c(c1)N(CC(=O)N(Cc1ccccn1)Cc1ccco1)C(=O)C(C(C)C)O2 (centres undefined) showed a manual score of -0.5. For CCOC(=O)N1CCN(c2c(F)cc3[nH]c(=S)[nH]c3c2Br)CC1, the manual score was -1 (active). For CN(CCNC(=O)c1cc2c(=O)n(C)c3ccccc3c2n1C)Cc1ccccc1, the manual score was -1 (active). For O=C(CCCc1nc(-c2ccc(Cl)cc2)no1)N1CCOCC1, the manual score was 0. Cc1cccc(-n2c(O)c(/C=N/NC(=O)c3ccccc3Cl)c3ccccc3c2=O)n1 showed a manual score of 0. With O=C(NC(=S)N1CCCc2ccccc21)c1ccc([N+](=O)[O-])cc1 the manual score was 1 (active). With Cc1sc2nc(C(C)C)nc(SCC(=O)N3c4ccccc4CC3C)c2c1C (centres undefined) the manual score was 1 (active). With CCCn1cc(NC(=O)c2cc(-c3ccccc3)on2)cn1 the manual score was 1 (active). COc1ccc(C(C)n2c(C)c3c(C)nnc(C)c3c2C)cc1 (centres undefined) was tested, and the manual score was -1 (active). Fc1ccc(NC(=S)N/N=C/c2cccc(Br)c2)c(F)c1 showed a manual score of 0. For O=C(CC(=O)c1ccccc1O)c1cccc(F)c1, the manual score was 1 (active). Work on COc1ccccc1N1CCN(Cc2cc(Br)c(O)c3ncccc23)CC1 yielded a manual score of 0.5. CC(C)CC(=O)NC(=S)Nc1nc(-c2cccc3ccccc23)cs1 showed a manual score of 0. Cc1cccc(C(=O)CC(=O)c2cc(Cl)ccc2O)c1 showed a manual score of 0.5. N#Cc1ccsc1NC(=O)CN1CCN(c2ccc(O)cc2)CC1 was tested, and the manual score was 0. With COc1cccc(NC(=O)CC2COc3ccccc3O2)c1 (centres undefined) the manual score was 1 (active). Cc1cccc(NC(=O)NC(C)CCc2ccccc2)c1 (centres undefined) was tested, and the manual score was 1 (active). Work on Cc1cccc(OCc2nnc(SCC(=O)N3CCc4ccccc43)n2C)c1 yielded a manual score of 0. With CCOc1ccccc1Nc1nnc(Cc2ccccc2Cl)c(=O)[nH]1 the manual score was 1 (active). With O=C(CSc1ccc2ccccc2c1Br)Nc1cccc(S(=O)(=O)NC2=NCCCCC2)c1 the manual score was 0. Brc1ccccc1-c1nnc2sc(-c3ccc4c(c3)OCCO4)nn12 was tested, and the manual score was -1 (active). COCCCN(C(=S)Nc1cccc(Cl)c1)C(C)c1ccncc1 (centres undefined) was tested, and the manual score was 0. CCC(=O)n1nc(-c2cccnc2)nc1NCc1ccc(OC)cc1 showed a manual score of 0. COCC(=O)/C=C1\Sc2ccccc2N1C gave a manual score of 0. With Cc1c(C#N)c2ccccc2n1CC(=O)O the manual score was 0. CCOC(=O)c1oc2nc(C(C)C)c3c(c2c1N)CC(C)(C)OC3 was tested, and the manual score was 0. With CC12CC3(C)CC(C)(C1)CC(C(=O)NC(=S)N1CCOCC1)(C2)C3 the manual score was 1 (active). In the case of O=c1c2cc(Cl)ccc2[nH]c(=S)n1Cc1cccs1, the manual score was 0. For CCOC(=O)c1ccccc1NC(=O)CSc1nnc(COc2ccccc2C)n1C, the manual score was -1 (active). Compound CCNc1nnc(-c2ccc(C)cc2)o1 has a manual score of -0.5. For Cc1ccn2c(NC3CCCCC3)c(C(C)C)nc2c1, the manual score was -1 (active). O=c1c2cc(F)ccc2[nH]c(=S)n1CCCN1CCOCC1 showed a manual score of 0. Work on COc1cccc(C(=O)NC(=S)N2CCN(c3ccc(C(F)(F)F)cc3[N+](=O)[O-])CC2)c1 yielded a manual score of 0.5. In the case of O=C(NC(=S)N(Cc1ccccc1)Cc1ccccc1)c1ccccc1F, the manual score was 1 (active). With CCc1cc2cccc(C)c2nc1SCC(=O)c1ccc(NC(C)=O)cc1 the manual score was 0. COc1ccc(C(OC(=O)c2cccs2)C(=O)NCC2CCCO2)cc1 (centres undefined) showed a manual score of 0. Compound COc1cccc(OCCc2c(C)n[nH]c2C)c1 has a manual score of 0. In the case of CCOC(=O)/C(C#N)=C/C1=C(N2CCCC2)CC(C)(C)OC1, the manual score was 0. With COc1cc(C(=O)NC2CC3CCCC(C2)N3CC(=O)Nc2ccccc2)cc(OC)c1OC (centres undefined) the manual score was -1 (active). Clc1ccccc1-c1nnc2sc(-c3ccc4c(c3)OCO4)nn12 was tested, and the manual score was 0. In the case of CC(C)(C)c1ccc(C(=O)NC(=S)Nc2nc3c(s2)CCCC3)cc1, the manual score was 0. For CC(C)CC(=O)CN1C(=O)C2(OCCO2)c2ccccc21, the manual score was 0. OC(CN1C2=NCCCN2c2ccccc21)c1ccc(Br)cc1 (centres undefined) was tested, and the manual score was -1 (active). Compound CC(=O)Oc1ccc(N(C(C)=O)S(=O)(=O)c2cccs2)c2ccccc12 has a manual score of 0. Compound C/C(=N\NC(=S)NCCc1ccccc1)c1cccs1 has a manual score of 3. For O=C(NC(=S)Nc1nc2c(s1)CCCC2)c1ccccc1, the manual score was 0. For Fc1ccc(NC(=S)Nc2ccccc2OC(F)F)cc1Cl, the manual score was 1 (active). CC1CCN(c2ccc(NC(=S)NC(=O)c3ccco3)cc2)CC1 showed a manual score of 0. In the case of CC(Oc1ccc(Cl)cc1Cl)C(=O)NC(=S)N1CCc2ccccc21 (centres undefined), the manual score was 1 (active). CCCc1nnc2n1N=C(c1ccc(OC)c(OC)c1)CS2 was tested, and the manual score was 0. For COc1ccc(-n2cc(-c3ccccc3)[nH]c2=S)cc1, the manual score was 0. N#Cc1c(N)nc(SCc2ccccc2)c(C#N)c1-c1ccco1 gave a manual score of 0. With CCc1cc(C(=O)NNC(=S)Nc2ccccc2C)cs1 the manual score was 0. CCSc1nc(-c2ccccc2)c(C#N)c(=O)[nH]1 was tested, and the manual score was 0. CC(C)(C)c1nnc(N/N=C/c2ccccc2)n(N)c1=O was tested, and the manual score was 0. For COC(=O)c1sc(N2C(=O)C(O)=C(C(=O)c3ccc(C)o3)C2c2ccc(F)cc2)nc1C (centres undefined), the manual score was 0. For O=C(Cc1csc(Nc2nc(=S)[nH]c3ccccc23)n1)NCc1cccc(Cl)c1, the manual score was 1 (active). O=C1Nc2cc(S(=O)(=O)N3CCCC3)ccc2N2CCCC12 (centres undefined) was tested, and the manual score was 0. Cc1nc(C)c(C(=O)Nc2ccc(Oc3ccccc3)cc2)o1 was tested, and the manual score was 1 (active). COc1ccc(C)cc1NC(=O)Nc1ccccc1 was tested, and the manual score was 1 (active). For CNC(=O)c1ccc2nc(NC(C)=O)sc2c1, the manual score was -0.5. O=C(CN1CCN(Cc2ccccc2)CC1)Nc1cccc(C(F)(F)F)c1 showed a manual score of 0. For COc1ccc(/C=N/NC(=O)c2nc(-c3ccccc3)cc(-c3ccccc3)n2)cc1, the manual score was 0. With Clc1ccccc1-c1nn2c(COc3ccccc3)nnc2s1 the manual score was 0. CC1Oc2ccccc2C=C1/C=N/NC(=O)c1ccccc1 (centres undefined) showed a manual score of 0. With O=C(Nc1ccc(Cl)cc1)NC1CCCCC1Cc1ccco1 (centres undefined) the manual score was 1 (active). Cc1ncoc1C(=O)Nc1ccc(Oc2ccccc2)cc1 was tested, and the manual score was 0.5. O=C(NC(=S)Nc1ccc(Oc2ccc(Cl)cc2)cc1)c1ccccc1 showed a manual score of 0. Compound CCCOc1cccc(C(=O)NC(=S)Nc2cccc(C(F)(F)F)c2)c1 has a manual score of 0. CON(c1nc(Cl)nc(N(C)C)n1)S(=O)(=O)c1ccccc1Cl was tested, and the manual score was -1 (active). Cc1oc(-c2ccccc2)nc1CS(=O)CC(=O)O (centres undefined) was tested, and the manual score was 1 (active). For CCCn1c(C)cc(/C=C(\C#N)C(=O)OCC(=O)Nc2cccc(OC)c2)c1C, the manual score was 1 (active). CCOC(=O)CSc1nc2c(sc(=S)n2-c2ccccc2OC)c(=O)n1Cc1ccco1 was tested, and the manual score was -1 (active). Work on O=C(NC(=S)NCc1ccc(-c2nc3ccccc3s2)cc1)c1ccco1 yielded a manual score of 0. In the case of O=C(COC(=O)CCC1CCCC1)Nc1nc2c(F)c(F)c(F)cc2s1, the manual score was 0.5. Compound COCC(C)OC(=O)c1c(N)n(CC(C)C)c2nc3ccccc3nc12 (centres undefined) has a manual score of 0. With CCOc1ccc(-c2nc(-c3ccc(OC)cc3)no2)cc1OCC the manual score was 0. O=C(c1ccco1)N1CCN(c2ncnc3scc(-c4cccs4)c23)CC1 was tested, and the manual score was -1 (active). CC(C)(C)C1CCc2c(C(=O)N/N=C/c3cccs3)csc2C1 (centres undefined) was tested, and the manual score was 0. With CC12CC3CC(C)(C1)CC(C(=O)NC(=S)N1CCCCC1)(C3)C2 the manual score was 1 (active). For Cc1cccc(/C=c2\s/c(=C\C(=O)C(C)(C)C)[nH]c2=O)c1, the manual score was 0. Cc1ccc(-c2cc(-c3cccs3)[nH]n2)c(O)c1 was tested, and the manual score was 0. With O=C(CC(=O)c1ccccc1O)c1ccc(F)cc1 the manual score was 1 (active). Clc1ccccc1-c1nnc2sc(-c3ccccn3)nn12 was tested, and the manual score was 0.5. Work on CC1CCCN(Cc2cccc(Oc3ccccc3)c2)C1 (centres undefined) yielded a manual score of 0.5. Cc1ccc(C2CC2c2n[nH]c(=S)n2-c2ccc(C)cc2)cc1 (centres undefined) showed a manual score of 0. In the case of CC(C)Cn1cnc2sc3c(c2c1=N)CCCC3, the manual score was -1 (active). In the case of Cc1ccccc1NC1=NC(=S)N(c2ccccc2)C12CCOC(C)(C)C2 (centres undefined), the manual score was 1 (active). With O=C(CSc1nnnn1-c1ccc(O)cc1)Nc1cccc(S(=O)(=O)N2CCCC2)c1 the manual score was -1 (active). For CC12CC3CC(C)(C1)CC(C(=O)NC(=S)N1CCOCC1)(C3)C2, the manual score was 0.5. In the case of O=c1c(-c2ccccc2)nc(-c2ccccc2)cn1O, the manual score was 1 (active). Work on CCCCCn1nc(-c2ccccc2)c2nc3ccccc3nc21 yielded a manual score of 3. For CCCOc1cccc(-c2cc(-c3n[nH]c(=S)n3CC)c3ccccc3n2)c1, the manual score was 0. In the case of Cc1ccc(C)c(NC(=S)NNC(=O)c2csc(C(C)C)c2)c1, the manual score was 1 (active). Work on COc1cccc(-n2c(SCC(=O)NCCC3=CCCCC3)nc3n[nH]c(C)c3c2=N)c1 yielded a manual score of -0.5. N#Cc1c(-c2ccco2)nc(SCc2ccc(F)cc2)[nH]c1=O was tested, and the manual score was 0.
